What follows are compounds tested on WNK4. Settings: concentration: 1 μM, replicates: in singlicate; n = 1.
Nc1ncnc2[nH]c(-c3ccccc3)nc12 [AH5015] was tested, and the “%Inh” value was 19%.
With Cc1cc(-c2ccc3c(c2)CC[C@@H](N[C@@H](C)c2ccccc2)C3)cnc1N.Cl [GW412617] the “%Inh” value was 0%.
For Cc1ccc(-c2cc(-c3c[nH]nc3-c3ccccn3)ccn2)cc1 [GW684088], the “%Inh” value was 89%.
With O=C(Nc1n[nH]c2cc(-c3cccc(F)c3F)ccc12)C1CC1 [SB-733894] the “%Inh” value was 0%.
O=C(Nc1ccc2c(c1)OCO2)NC1CCN(c2ccnc(Nc3ccc(F)cc3)n2)C1 (centres unmarked) [GSK1379724] was tested, and the “%Inh” value was 11%.
In the case of O=c1cc(N2CCOCC2)nc2n(Cc3cccc(Cl)c3Cl)ccn12 [GSK2286295], the “%Inh” value is reported as 0%.
With COc1cccc(NC(=O)NC2CCN(c3ccnc(Nc4ccc(F)cc4)n3)C2)c1 (centres unmarked) [GSK1379721] the “%Inh” value was 2%.
With CN(C)CCN(C)C(=O)c1cc(-c2ccncc2)c(-c2ccc(Cl)c(O)c2)o1.Cl.Cl [SB-710397] the “%Inh” value was 47%.
For CC(C)(C)c1ccc(C(=O)Nc2cn3cc(Cl)ccc3n2)cc1, the “%Inh” value was 0%.
In the case of COc1cc2nccc(Nc3ccc(NC(=O)c4ccc(C)cc4)c(O)c3)c2cc1OC.Cl [GW440132], the “%Inh” value is reported as 0%.
For O=C1NC(=O)C(N2CCc3ccccc32)=C1c1ccccc1Cl [SB-373598], the “%Inh” value was 75%.
In the case of COc1cc2ncn(-c3cc(OCC4CCCO4)c(C(N)=O)s3)c2cc1OC (centres unmarked) [GSK204607], the “%Inh” value is reported as 35%.
In the case of COc1cc(Nc2nccc(N3CCC(NC(=O)Nc4cc(C)ccc4C)C3)n2)cc(OC)c1OC (centres unmarked) [GSK1379762], the “%Inh” value is reported as 25%.
Cl.NC(=O)c1cccc(Nc2nccc(Nc3ccc(Oc4cccc(Cl)c4)c(Cl)c3)n2)c1 [GW659008] was tested, and the “%Inh” value was 0%.

Reference: paper PMC5540273 (PLoS ONE, 2017)
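Also: KINOMEscan kinase panel screen.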
